Format in all cases: functional
Test [1] relates to Plasmodium falciparum. Put plainly: GSK_TCMDC: Inhibition of Plasmodium falciparum 3D7 in whole red blood cells, using parasite LDH activity as an index of growth. Test compounds present at 2uM.
For test [2], the system named is Plasmodium falciparum. Put plainly: GSK_TCMDC: Inhibition of Plasmodium falciparum Dd2 in whole red blood cells, using parasite LDH activity as an index of growth. Test compounds present at 2uM.
The next test relates to HepG2. Put plainly: GSK_TCMDC: Percent inhibition of human HepG2 cell line. Test compounds present at 10uM.

Regarding `NC1CCN(c2cnn(Cc3cccc(NC(=O)Nc4ccc(-c5ccccc5)cc4)c3)c(=O)c2Cl)CC1.O=C(O)C(F)(F)F`, the Inhibition in the test with Plasmodium falciparum [1] is listed as 89%; in the test on Plasmodium falciparum [2] it was 11%; with HepG2, 5%.
In the case of `Cc1cc(NC(=O)c2ccco2)ccc1OC1CCN(Cc2ccccc2)CC1.O=C(O)C(F)(F)F`, the values for the Inhibition in the test with Plasmodium falciparum [1], in the test on Plasmodium falciparum [2] and in the test with HepG2 were 93%, 95% and 3%, respectively.
On the same counts, the results for `NCCCNc1ccnc2cc(Cl)ccc12` are 100%, 25% and 14%.
For `Cc1[nH]c2ccc(-c3ccc(N(C)C)cc3)cc2c(=O)c1Cl`, the Inhibition worked out at 97% with Plasmodium falciparum [1], 96% in the test with Plasmodium falciparum [2] and 0% in the test with HepG2.
In the case of `O=c1cc(NCCCNC(CNCCc2ccccc2)c2cc(Br)cc(Br)c2)[nH]c2ccccc12` (centres undefined), the Inhibition in the test on Plasmodium falciparum [1] turned out to be 93%; in the test with Plasmodium falciparum [2], 53%; in the test on HepG2, 0%.
`COc1ccc2nccc(NC(=O)C3CCC(NCc4cnc(SC)c([N+](=O)[O-])c4)CC3)c2n1.Cl` (centres undefined): the results for the Inhibition in the test on Plasmodium falciparum [1], in the test with Plasmodium falciparum [2] and in the test on HepG2 were 89%, 44% and 8%, respectively.
Regarding `CN1CCN(c2ccnc3ccc(NC(=O)Cc4ccc(-c5ccncc5)c5ccccc45)cc23)CC1`, the values for the Inhibition in the test with Plasmodium falciparum [1], with Plasmodium falciparum [2] and in the test on HepG2 were 100%, 100% and 32%, respectively.
As for `O=c1[nH]nc(-c2ccc(N3CCCC3)c([N+](=O)[O-])c2)c2ccccc12`, the Inhibition amounted to 100% with Plasmodium falciparum [1], 39% with Plasmodium falciparum [2] and 2% in the test with HepG2.
As to `Cl.O=c1cc(NCCCNCc2scc3c(Cl)cc(C(F)(F)F)nc23)[nH]c2ccccc12`, the Inhibition is 99% in the test on Plasmodium falciparum [1], 21% with Plasmodium falciparum [2] and 9% in the test with HepG2.
As for `Cc1cccc2nc(-c3cccc(-c4cccc(C(=O)NCCc5cn(C)cn5)c4)c3)[nH]c12`, the Inhibition was determined as 100% in the test with Plasmodium falciparum [1], 78% in the test with Plasmodium falciparum [2] and 12% in the test on HepG2.
Regarding `O=[N+]([O-])c1ccc(/C=N/O)nc1`, the Inhibition stood at 80% in the test with Plasmodium falciparum [1], 98% with Plasmodium falciparum [2] and 80% in the test with HepG2.
Consider `CC[C@H]1CN(CCCC(=O)c2ccccc2)CC[C@H]1CCCc1ccnc2ccc(OC(=O)c3ccccc3)cc12.O=C(O)C(=O)O`, for which the Inhibition in the test with Plasmodium falciparum [1] amounted to 83%; with Plasmodium falciparum [2], 68%; with HepG2, 28%.
With `CC(=O)c1ccc(-c2ccc(C(=O)NCCCCN3CCC(c4ccc5c(c4OCC(N)=O)CCCC5)CC3)cc2)s1`, the Inhibition in the test on Plasmodium falciparum [1] came to 90%; in the test with Plasmodium falciparum [2] it was 4%; in the test on HepG2, 26%.
As for `Cc1cc2c(cc1C(F)(F)F)N(C(=O)Nc1cccc(C(=O)NC3CCN(Cc4ccccc4)CC3)c1)CC2`, the Inhibition in the test with Plasmodium falciparum [1] is listed as 91%; with Plasmodium falciparum [2], 0%; in the test on HepG2 it was 19%.
As for `O=c1cc(NCCCCNCc2cccc(Br)c2)[nH]c2ccccc12`, the Inhibition stood at 98% with Plasmodium falciparum [1], 19% with Plasmodium falciparum [2] and 0% in the test on HepG2.
Turning to `O=C(Nc1ccc(Cl)cc1)OCCn1nnnc1C(c1ccc(Cl)cc1)N1CCOCC1` (centres undefined), the Inhibition with Plasmodium falciparum [1] came out at 90%; in the test on Plasmodium falciparum [2] it was 79%; with HepG2, 1%.
`Cc1ccc(CNC(=O)[C@H](Cc2ccccc2)Nc2ccnc(NCC3CCCCC3)n2)cc1.O=C(O)C(F)(F)F`: the Inhibition in the test with Plasmodium falciparum [1] was found to be 92%; in the test with Plasmodium falciparum [2], 61%; in the test on HepG2, 84%.
Turning to `COc1ccccc1C1CCN(C2CCC(NC(=O)/C=C/c3ccc(C(F)(F)F)cc3F)CC2)CC1` (centres undefined), the figures for the Inhibition in the test with Plasmodium falciparum [1], in the test on Plasmodium falciparum [2] and in the test with HepG2 were 95%, 2% and 63%, respectively.
`Cl.Nc1nc(N)c2c(ccc3c2ccn3C2CCCCC2)n1`: the Inhibition in the test on Plasmodium falciparum [1] worked out at 97%; in the test with Plasmodium falciparum [2], 46%; in the test on HepG2 it was 67%.
Take `CCc1ccccc1N1CCN(CCCC(=O)c2ccc(NC(=O)c3cc(Cl)cc(Cl)c3)cc2)CC1`: the Inhibition is 99% with Plasmodium falciparum [1], 46% in the test on Plasmodium falciparum [2] and 16% in the test on HepG2.
With `CCO[C@H]1CN[C@H](C#Cc2cc3c(Nc4ccc(OCc5cccc(F)c5)c(Cl)c4)ncnc3s2)C1.O=C(O)C(F)(F)F`, the figures for the Inhibition with Plasmodium falciparum [1], with Plasmodium falciparum [2] and in the test on HepG2 were 100%, 37% and 8%, respectively.
As for `C=CC(=O)Nc1ccc(Cl)cc1C(O)c1ccccc1` (centres undefined), the Inhibition is 100% with Plasmodium falciparum [1], 5% in the test on Plasmodium falciparum [2] and 0% in the test with HepG2.
The corresponding values for `CC(C)(CNC(=O)[C@@H]1CCCN(CCOc2ccc(Cl)cc2)C1)c1nc(-c2ccc(Cl)c(O)c2)c(-c2ccncc2)[nH]1.Cl` are 92%, 57% and 58%.
For `Cc1cccc2nc(-c3ccc(-c4ccc(NC(=O)Nc5ccc(Cl)cc5)cc4)s3)[nH]c12`, the Inhibition came out at 100% in the test on Plasmodium falciparum [1], 100% in the test on Plasmodium falciparum [2] and 78% in the test on HepG2.
As for `CCOC(=O)c1cc2c(CCN3C(=O)c4ccccc4C3=O)cn(C)c2cc1-c1ccncc1`, the values for the Inhibition with Plasmodium falciparum [1], in the test with Plasmodium falciparum [2] and in the test on HepG2 were 100%, 90% and 99%, respectively.
The corresponding values for `O=C(Nc1cccc(F)c1)NC1CCN(CCCCCNC(=O)C2CC2c2ccc(Cl)c(Cl)c2)CC1` (centres undefined) are 100%, 12% and 41%.
Consider `Cc1cc(Nc2cccc(C(F)(F)F)c2)nc(Nc2cccc(C(F)(F)F)c2)n1`, for which the Inhibition came out at 100% in the test on Plasmodium falciparum [1], 73% in the test on Plasmodium falciparum [2] and 0% with HepG2.
As to `O=C(O)C(F)(F)F.c1ccc(CN2CCC(NCc3ccc(-c4ccc(CNCc5cccnc5)cn4)cc3)CC2)cc1`, the Inhibition came to 97% in the test with Plasmodium falciparum [1], 13% with Plasmodium falciparum [2] and 0% in the test on HepG2.

By Inhibition is commonly meant the drop in the measured response relative to a control, in per cent. A low value points to a weak effect.

For the origin of these results see ChEMBL document CHEMBL1157539, “Thousands of chemical starting points for antimalarial lead identification” (Nature, 2010).
